PubChem BioAssay AID2534 (National Center for Advancing Translational Sciences (NCATS), 2010)
Records with an inconclusive call do not appear. Active and inactive are the calls of the source. The call rests on the fitted dose curve; in most records, active means well fitted curve in the direction sought with a large enough effect; inconclusive means small, poorly fitted or top-dose-only effect, or effect the other way, or another doubt; inactive means no such curve, though single readings can be large or run the other way.

What follows are compounds tested against Pyruvate kinase PKLR (Homo sapiens) (UniProt P30613) (assay: Secondary Concentration-Response Assay for Activators of Human Reticulocyte Pyruvate Kinase: for Probe SAR). Conditions: purified hPK-R, ATP production, Kinase-Glo luminescence; series mostly up to 57.5 µM.
Chain of Pyruvate kinase PKLR (Homo sapiens) (P30613 whole entry, looked up): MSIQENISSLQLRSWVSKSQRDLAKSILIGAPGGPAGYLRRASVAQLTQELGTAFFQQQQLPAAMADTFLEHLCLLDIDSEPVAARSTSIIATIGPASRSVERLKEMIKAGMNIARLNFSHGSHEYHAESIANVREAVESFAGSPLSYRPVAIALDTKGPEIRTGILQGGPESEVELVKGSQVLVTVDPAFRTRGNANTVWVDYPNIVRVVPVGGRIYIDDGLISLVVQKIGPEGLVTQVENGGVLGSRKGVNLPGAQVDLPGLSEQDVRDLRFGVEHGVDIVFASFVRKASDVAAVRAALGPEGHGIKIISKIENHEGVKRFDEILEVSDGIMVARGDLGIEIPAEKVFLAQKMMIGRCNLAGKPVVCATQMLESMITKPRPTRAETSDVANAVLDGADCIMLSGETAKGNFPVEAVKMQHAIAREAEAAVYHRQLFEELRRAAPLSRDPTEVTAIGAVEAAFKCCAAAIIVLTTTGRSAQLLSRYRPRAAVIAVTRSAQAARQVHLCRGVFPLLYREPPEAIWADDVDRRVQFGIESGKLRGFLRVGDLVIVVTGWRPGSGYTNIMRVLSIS
Excerpt: NIH Chemical Genomics Center [NCGC]
Wael M. Rabeh, Lyudmila Nedyalkova and Hee-Wan Park [Structural Genomics Consortium, 100 College St. Toronto, Ontario, Canada]
Human pyruvate kinase reticulocyte (hPK-R) enzyme was supplied as a highly purified (>95% pure) preparation from Structural Genomics Consortium in Toronto (Ontario, Canada) and assayed for its ability to generate ATP from ADP using phosphoenolpyruvate (PEP) as a substrate. ATP generation was detected in a coupled reaction by luciferase-mediated luminescence, an ATP-dependent process. Pyruvate kinase substrates, PEP and ADP, were present in the assay at Km and approximately 10-fold below Km respectively. The enzyme was assayed at an intermediate level of activity to screen for both inhibitors and activators.
NCGC Assay Protocol Summary for R-isoform
Three uL of substrate mix (at r.t.) in assay buffer (50 mM Imidazole pH7.2, 50 mM KCl, 7 mM MgCl2, 0.01% Tween 20, 0.05% BSA) was dispensed into white solid bottom 1,536 well microtiter plates so that the final concentrations of substrates in the assay were 0.1 mM ADP and 0.5 mM PEP. 23 nL of compound were delivered by a pin tool and 1 uL of enzyme mix (final concentration of 0.1 nM) in assay buffer (4 degree Celsius) was added. Plates were incubated at room temperature for 1 hour. Two uL of detection mix (Kinase-Glo, Promega; at 4 degree Celsius protected from light) was added and luminescence read by a ViewLux (Perkin Elmer) at 1 second exposure/plate. Data were normalized to the uninhibited (row 31). Additionally, a no enzyme and 5-fold enzyme control was dispensed in row 32, split equally between the two conditions.

outcome, inactive:
Cc1ccc(NS(=O)(=O)c2ccc3c(c2)CCC(=O)N3)cc1C
Cc1ccc(NS(=O)(=O)c2cc3c(cc2F)NC(=O)CC3)cc1Cl
Cc1cc(N2C(=O)c3ccccc3C2=O)n[nH]1
O=C1CCc2cc(S(=O)(=O)Nc3cccc(Oc4ccccc4)c3)ccc2N1
CCNc1cccc(S(=O)(=O)N2CCCN(S(=O)(=O)c3ccc4c(c3)OCCO4)CC2)c1
O=C1CCc2cc(S(=O)(=O)Nc3ccccc3Cl)ccc2N1
O=C1CCc2cc(S(=O)(=O)Nc3cccc(Br)c3)ccc2N1
O=C1CCc2cc(S(=O)(=O)Nc3ccc(Cl)cc3)ccc2N1
O=C1c2ccccc2C(=O)N1Cc1ccncc1
N#Cc1ccc(NS(=O)(=O)c2ccc3c(c2)CCC(=O)N3)cc1
O=C1CCc2cc(Cl)c(S(=O)(=O)Nc3ccc(Cl)c(Cl)c3)cc2N1
O=C1c2ccccc2C(=O)N1C1CCCCC1
COc1ccccc1NS(=O)(=O)c1ccc2c(c1)CCC(=O)N2
CC(C)Nc1cccc(S(=O)(=O)N2CCCN(S(=O)(=O)c3ccc4c(c3)OCCO4)CC2)c1
Cc1ccc(Cl)cc1NS(=O)(=O)c1cc2c(cc1F)NC(=O)CC2
Cc1ccc(C)c(SC2=NS(=O)(=O)c3cc(C(=O)NCc4ccccc4)ccc32)c1
CCCCN1C(=O)c2ccccc2C1=O
Cc1ccc(N2C(=O)c3ccccc3C2=O)c(C)c1
CNc1cccc(S(=O)(=O)N2CCCN(S(=O)(=O)c3ccc4c(c3)OCCO4)CC2)c1
Cc1cc(NS(=O)(=O)c2ccc3c(c2)CCC(=O)N3)ccc1F
Cc1cc(N2C(=O)c3ccccc3C2=O)no1
O=C1c2ccccc2C(=O)N1c1noc2ccccc12
COC(=O)c1ccc2c(c1)S(=O)(=O)N=C2Sc1cc(C)ccc1C
Cc1ccc(NS(=O)(=O)c2ccc3c(c2)CCC(=O)N3)cc1F
O=C1CCc2cc(S(=O)(=O)Nc3ccc(Cl)c(Cl)c3)ccc2N1
O=C1CCc2cc(S(=O)(=O)Nc3cccc(F)c3)ccc2N1
O=C1c2ccccc2C(=O)N1c1cccc2cccnc12
O=C1CCc2cc(S(=O)(=O)Nc3cccc(C(F)(F)F)c3)ccc2N1
O=S(=O)(c1ccc2c(c1)OCCO2)N1CCN(S(=O)(=O)c2c(F)cccc2F)CC1
O=C1c2ccccc2C(=O)N1Cc1cccnc1
Cc1c(Cl)cccc1NS(=O)(=O)c1cc2c(cc1Cl)CCC(=O)N2
O=C1CCc2cc([S+](=O)([O-])Nc3ccc(N[S+](=O)([O-])c4ccc5c(c4)CCC(=O)N5)cc3)ccc2N1
COc1cc(N2C(=O)c3ccccc3C2=O)c2ncccc2c1
O=C1CCc2cc(S(=O)(=O)Nc3cccc(-c4ccccc4)c3)ccc2N1
O=C1CCc2cc(S(=O)(=O)Nc3cccc(B(O)O)c3)ccc2N1
O=C1c2ccccc2C(=O)N1c1cc(=O)c2ccccc2[nH]1
Cc1cc2c(s1)c1cnn(Cc3ccccc3F)c(=O)c1n2C
Cc1ccc(Cl)cc1NS(=O)(=O)c1cc2c(cc1Cl)CCC(=O)N2
Cc1cccc(NS(=O)(=O)c2ccc3c(c2)CCC(=O)N3)c1
O=C1CCc2cc(S(=O)(=O)Nc3ccc(F)c(Cl)c3)ccc2N1
